Results filed as inconclusive are left out. Calls of active or inactive are those of the source. Calls follow the shape of the dose curve; as a rule, active = well fitted curve in the direction sought with a large enough effect; inconclusive = small, poorly fitted or top-dose-only effect, or another doubt; inactive = no such curve, though single readings can be large; an effect the other way counts as inactive or inconclusive.

We go through 37 compounds from PubChem BioAssay (NCATS).
Also: top concentration of the series differs between compounds.

Chain of Calcium and integrin-binding protein 1 (Homo sapiens) (Q99828 whole entry, looked up): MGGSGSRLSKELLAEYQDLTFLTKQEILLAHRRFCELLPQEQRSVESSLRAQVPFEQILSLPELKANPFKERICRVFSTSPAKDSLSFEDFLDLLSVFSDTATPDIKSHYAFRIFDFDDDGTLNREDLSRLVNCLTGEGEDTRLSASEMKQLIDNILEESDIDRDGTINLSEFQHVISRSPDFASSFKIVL

Tested on in the first test: not listed separately
As to the kind of experiment: Primary qHTS for inhibitors of La Crosse Virus (LACV) - induced cell death in SH-SY5Y cells (AID 1508616).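 Also: 0% = infected DMSO wells and 100% = uninfected DMSO wells; higher means more rescue of cells from virus-induced death.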 Conditions: SH-SY5Y LACV cytopathicity rescue, ATP luminescence, 6 d; series mostly up to 4.29 µM; activity change: at the top concentration. In short, it runs like this: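 Screening measures cell viability in LACV-infected SH-SY5Y cultures. Compound was added before virus (0.01 MOI), and ATP was detected by luminescence 6 days later.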
`CCCCOC(=O)CCCCCCCCC(=O)OCCCC`: the “activity change” value is -9.42% (inactive).

In the case of `NCC[C@H](O)C(=O)N[C@@H]1C[C@H](N)[C@@H](O[C@H]2O[C@H](CN)[C@@H](O)[C@H](O)[C@@H]2O)[C@H](O)[C@@H]1O[C@H]1O[C@H](CO)[C@@H](O)[C@H](N)[C@@H]1O`, the activity change was 4.33% [at 0.0343 µM] (inactive).

Consider `NC(=O)NS(=O)(=O)c1ccc(Cl)cc1`, for which the “activity change” value is 14.9% (inactive).

With `COc1ccc2cc(C=O)ccc2c1`, the “activity change” value was -7.45% (inactive).

Turning to `COc1cc(/C=C/C(N)=O)cc(OC)c1OC`, the “activity change” value was 10.5% (inactive).

For `Nc1ncnc2nc[nH]c12`, the “activity change” value is -2.98% (inactive).

Turning to `CCN(CC)CCOc1ccc(/C(=C(\Cl)c2ccccc2)c2ccccc2)cc1`, the “activity change” value was 9.69% (inactive).

In the case of `CC(=O)[C@H]1CC[C@H]2[C@@H]3C=CC4=CC(=O)CC[C@@]4(C)[C@@H]3CC[C@]12C`, the “activity change” value is 36.2% (inactive).

Turning to `O=C(OCC(COC(=O)c1cccnc1)(COC(=O)c1cccnc1)COC(=O)c1cccnc1)c1cccnc1`, the “activity change” value is -1.47% (inactive).

For `CCC(CN)=C(c1ccccc1)c1ccccc1`, the “activity change” value is 20.1% (inactive).

With `CN1C(CSCC(F)(F)F)Nc2cc(Cl)c(S(N)(=O)=O)cc2S1(=O)=O` (centres undefined), the “activity change” value is 0.213% (inactive).

`COc1ccc2nc(SCc3ncc(C)c(OC)c3C)[nH]c2c1`: the “activity change” value is 19.5% (inactive).

Turning to `O=C1CC2(CCCC2)CC(=O)N1CCNCC1COc2ccccc2O1` (centres undefined), the “activity change” value was 14.2% (inactive).

As for `CN(CC1(C)CCCO1)S(=O)(=O)c1ccc(Cl)c(S(N)(=O)=O)c1` (centres undefined), the “activity change” value was -9.19% (inactive).

For `CCCCC(O)/C=C(C)/C=C/C=C/C(=O)N1CCCC1=O` (centres undefined), the “activity change” value is 13.6% (inactive).

On to `O=C(O)c1ccccc1Nc1cc(Cl)ccc1C(=O)O`, for which the “activity change” value was 3.51% [at 1.78 µM] (inactive).

Consider `CCCC(=O)O[C@]1(C(=O)COC(=O)CC)CC[C@H]2[C@@H]3CCC4=CC(=O)CC[C@]4(C)[C@H]3[C@@H](O)C[C@@]21C`, for which the “activity change” value was -2.08% [at 1.78 µM] (inactive).

`CC(=O)c1cc2ccccc2s1`: the “activity change” value is -9.47% (inactive).

For the compound `Cc1ccc(Cl)c(OCC(O)CNC(C)(C)C)c1` (centres undefined), the “activity change” value is -14.3% (inactive).

In the case of `COc1ccc(CCC(C)=O)cc1`, the “activity change” value was 20.7% (inactive).

Regarding `COCCOCC(OC)OC`, the “activity change” value was 6.01% (inactive).

`Cc1cc(CCCOc2c(C)cc(-c3noc(C(F)(F)F)n3)cc2C)on1`: the “activity change” value is -9.87% (inactive).

With `CN1N=C(C(N)=O)CCC1=O`, the “activity change” value is -19.6% (inactive).

Turning to `Cc1nc(N)nc(N)c1-c1ccc(Cl)c(Cl)c1`, the “activity change” value was -24.2% (inactive).

With `O=S(=O)(O)c1ccc2nc(-c3ccccc3)[nH]c2c1`, the “activity change” value is 23.5% (inactive).

On to `CC(=O)[C@@]1(O)CC[C@H]2[C@@H]3C[C@H](C)C4=CC(=O)CC[C@]4(C)[C@H]3CC[C@@]21C`, for which the “activity change” value is -6% (inactive).

Regarding `Cc1ccccc1N1CCN(CCc2nnc3n2CCCC3)CC1`, the “activity change” value was -7.32% (inactive).

As for `O=C1[C@@H]2[C@H]3CC[C@H](C3)[C@@H]2C(=O)N1CCCCN1CCN(c2ncccn2)CC1`, the “activity change” value is 7.25% (inactive).

In the case of `O=C(O)[C@@H](O)[C@H](O)[C@H](O)[C@@H](O)C(=O)O`, the “activity change” value is 10.3% (inactive).

As for `OCc1cccnc1`, the “activity change” value was -19.6% (inactive).

In the case of `O=C1c2ccccc2CCc2ccccc21`, the “activity change” value is 21% (inactive).

Regarding `CN1Cc2cc(C(=O)N3CCC(C4CCNCC4)CC3)ccc2N[C@@H](CC(=O)O)C1=O`, the “activity change” value was 15.1% (inactive).

Regarding `CN(C)C(=O)CNC(=O)Cc1ccccc1`, the “activity change” value was 5.15% (inactive).

For the compound `C/C(=C(/OCCOc1ccc(Cl)cc1)c1ccc(Cl)cc1Cl)n1ccnc1`, the “activity change” value was 66.1% (inactive).

Turning to `Cc1ccc(-c2ccccc2C#N)cc1`, the “activity change” value is 1.18% (inactive).

As for `c1ccc2c(c1)CCc1ccccc1N2`, the “activity change” value is 24% (inactive).

In the case of `CN(C)CCN(Cc1ccsc1)c1ccccn1`, the “activity change” value is -5.74% (inactive).

The target of the next test is Calcium and integrin-binding protein 1 (Homo sapiens) (UniProt Q99828). As to the kind of experiment: Primary qHTS for Identification of Calcium Integrin Binding Protein 1 (CIB1) Competitor (AID 1508620).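 Also: GST tagged CIB1 binding a fluorescein labelled alphaIIb integrin peptide tracer; % is scaled to controls: 0 for no effect and ±100 for the full control effect.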 Conditions: CIB1-GST / FITC-alphaIIb peptide fluorescence polarization; series mostly up to 114 µM; activity change, negative = inhibition: at the top concentration. In short, it runs like this:
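Fluorescence polarization competition: GST-tagged CIB1 (1 uM final) preincubated with compound 15 min at room temperature, then FITC-labelled alphaIIb peptide (100 nM final) added. After 15 min at room temperature, polarization read at Ex 480/Em 540.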
A general note: qHTS replaces the single test concentration by a dilution series.
On to `CCCCOC(=O)CCCCCCCCC(=O)OCCCC`, for which the “activity change, negative = inhibition” value was -4.51% (inactive).

On to `NCC[C@H](O)C(=O)N[C@@H]1C[C@H](N)[C@@H](O[C@H]2O[C@H](CN)[C@@H](O)[C@H](O)[C@@H]2O)[C@H](O)[C@@H]1O[C@H]1O[C@H](CO)[C@@H](O)[C@H](N)[C@@H]1O`, for which the activity change, negative = inhibition was 3.05% [at 1.07 µM] (inactive).

For `NC(=O)NS(=O)(=O)c1ccc(Cl)cc1`, the “activity change, negative = inhibition” value is 4.38% (inactive).

Turning to `COc1ccc2cc(C=O)ccc2c1`, the “activity change, negative = inhibition” value was 1.9% (inactive).

Consider `COc1cc(/C=C/C(N)=O)cc(OC)c1OC`, for which the “activity change, negative = inhibition” value was -2.5% (inactive).

Consider `Nc1ncnc2nc[nH]c12`, for which the “activity change, negative = inhibition” value was 0.319% (inactive).

`CCN(CC)CCOc1ccc(/C(=C(\Cl)c2ccccc2)c2ccccc2)cc1`: the Potency result is “inactive”.

Take `CC(=O)[C@H]1CC[C@H]2[C@@H]3C=CC4=CC(=O)CC[C@@]4(C)[C@@H]3CC[C@]12C`: the Potency result was “inactive”.

Take `O=C(OCC(COC(=O)c1cccnc1)(COC(=O)c1cccnc1)COC(=O)c1cccnc1)c1cccnc1`: the “activity change, negative = inhibition” value was 1.9% (inactive).

For `CCC(CN)=C(c1ccccc1)c1ccccc1`, the “activity change, negative = inhibition” value is -6.46% (inactive).

Regarding `CN1C(CSCC(F)(F)F)Nc2cc(Cl)c(S(N)(=O)=O)cc2S1(=O)=O` (centres undefined), the “activity change, negative = inhibition” value was -1.76% (inactive).

`COc1ccc2nc(SCc3ncc(C)c(OC)c3C)[nH]c2c1`: the “activity change, negative = inhibition” value is -1.44% (inactive).

Consider `O=C1CC2(CCCC2)CC(=O)N1CCNCC1COc2ccccc2O1` (centres undefined), for which the “activity change, negative = inhibition” value is 3.9% (inactive).

For the compound `CN(CC1(C)CCCO1)S(=O)(=O)c1ccc(Cl)c(S(N)(=O)=O)c1` (centres undefined), the “activity change, negative = inhibition” value is -4.41% (inactive).

Regarding `CCCCC(O)/C=C(C)/C=C/C=C/C(=O)N1CCCC1=O` (centres undefined), the “activity change, negative = inhibition” value was -11.2% (inactive).

Consider `O=C(O)c1ccccc1Nc1cc(Cl)ccc1C(=O)O`, for which the “activity change, negative = inhibition” value is -3.07% [at 57.7 µM] (inactive).

Turning to `CCCC(=O)O[C@]1(C(=O)COC(=O)CC)CC[C@H]2[C@@H]3CCC4=CC(=O)CC[C@]4(C)[C@H]3[C@@H](O)C[C@@]21C`, the “activity change, negative = inhibition” value was -0.475% [at 57.7 µM] (inactive).

Consider `CC(=O)c1cc2ccccc2s1`, for which the “activity change, negative = inhibition” value was -1.64% (inactive).

As to `Cc1ccc(Cl)c(OCC(O)CNC(C)(C)C)c1` (centres undefined), the “activity change, negative = inhibition” value is 2.72% (inactive).

In the case of `COc1ccc(CCC(C)=O)cc1`, the “activity change, negative = inhibition” value was 2.28% (inactive).

In the case of `COCCOCC(OC)OC`, the “activity change, negative = inhibition” value is 3.41% (inactive).

`Cc1cc(CCCOc2c(C)cc(-c3noc(C(F)(F)F)n3)cc2C)on1`: the “activity change, negative = inhibition” value was -2.11% (inactive).

Regarding `CN1N=C(C(N)=O)CCC1=O`, the “activity change, negative = inhibition” value is 0.175% (inactive).

In the case of `Cc1nc(N)nc(N)c1-c1ccc(Cl)c(Cl)c1`, the “activity change, negative = inhibition” value was 1.36% (inactive).

`O=S(=O)(O)c1ccc2nc(-c3ccccc3)[nH]c2c1`: the “activity change, negative = inhibition” value was -18.3% (inactive).

With `CC(=O)[C@@]1(O)CC[C@H]2[C@@H]3C[C@H](C)C4=CC(=O)CC[C@]4(C)[C@H]3CC[C@@]21C`, the “activity change, negative = inhibition” value was 0.949% (inactive).

On to `Cc1ccccc1N1CCN(CCc2nnc3n2CCCC3)CC1`, for which the “activity change, negative = inhibition” value is 1.17% (inactive).

Regarding `O=C1[C@@H]2[C@H]3CC[C@H](C3)[C@@H]2C(=O)N1CCCCN1CCN(c2ncccn2)CC1`, the “activity change, negative = inhibition” value is 0.143% (inactive).

`O=C(O)[C@@H](O)[C@H](O)[C@H](O)[C@@H](O)C(=O)O`: the “activity change, negative = inhibition” value is 1.24% (inactive).

For the compound `OCc1cccnc1`, the “activity change, negative = inhibition” value is 8.57% (inactive).

`O=C1c2ccccc2CCc2ccccc21`: the “activity change, negative = inhibition” value was 5.37% (inactive).

Turning to `CN1Cc2cc(C(=O)N3CCC(C4CCNCC4)CC3)ccc2N[C@@H](CC(=O)O)C1=O`, the “activity change, negative = inhibition” value was 2.12% (inactive).

Turning to `CN(C)C(=O)CNC(=O)Cc1ccccc1`, the “activity change, negative = inhibition” value is 0.847% (inactive).

With `C/C(=C(/OCCOc1ccc(Cl)cc1)c1ccc(Cl)cc1Cl)n1ccnc1`, the “activity change, negative = inhibition” value was 6.6% (inactive).

For `Cc1ccc(-c2ccccc2C#N)cc1`, the “activity change, negative = inhibition” value is -2.52% (inactive).

`c1ccc2c(c1)CCc1ccccc1N2`: the “activity change, negative = inhibition” value was -4.24% (inactive).

In the case of `CN(C)CCN(Cc1ccsc1)c1ccccn1`, the “activity change, negative = inhibition” value is -5.33% (inactive).
